Screening results as filed in PubChem BioAssay.
This is a sample that favours compounds with a hit; in the whole collection about 1.9% have one here.
bovine MsrA act = activators of bovine methionine sulfoxide reductase A; purified bovine MsrA, absorbance read-out; activation, % at 10.6 µM; AID 602163; hit rate 0.3% among 360,000; in the data active = activation above about 7.5%;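 note: 0% = vehicle and 100% = reference activator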
PLCb3 inh = inhibitors of human phospholipase C beta3 | Q01970 | Purified PLC-beta3, fluorogenic substrate, fluorescence | inhibition, % at 12.2 µM | hit rate 0.18% among 370,000 | AID 720704; in the data active = inhibition above about 11%;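 note: 0% = median of compound wells on plate and 100% = full blocker control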
PLC-gamma1 inh = inhibitors of human phospholipase C gamma1. P19174. purified PLC-gamma1, fluorogenic substrate, fluorescence. inhibition, % at 12.2 µM. hit rate 0.84% among 370,000
Target sequence (P19174 whole entry, looked up): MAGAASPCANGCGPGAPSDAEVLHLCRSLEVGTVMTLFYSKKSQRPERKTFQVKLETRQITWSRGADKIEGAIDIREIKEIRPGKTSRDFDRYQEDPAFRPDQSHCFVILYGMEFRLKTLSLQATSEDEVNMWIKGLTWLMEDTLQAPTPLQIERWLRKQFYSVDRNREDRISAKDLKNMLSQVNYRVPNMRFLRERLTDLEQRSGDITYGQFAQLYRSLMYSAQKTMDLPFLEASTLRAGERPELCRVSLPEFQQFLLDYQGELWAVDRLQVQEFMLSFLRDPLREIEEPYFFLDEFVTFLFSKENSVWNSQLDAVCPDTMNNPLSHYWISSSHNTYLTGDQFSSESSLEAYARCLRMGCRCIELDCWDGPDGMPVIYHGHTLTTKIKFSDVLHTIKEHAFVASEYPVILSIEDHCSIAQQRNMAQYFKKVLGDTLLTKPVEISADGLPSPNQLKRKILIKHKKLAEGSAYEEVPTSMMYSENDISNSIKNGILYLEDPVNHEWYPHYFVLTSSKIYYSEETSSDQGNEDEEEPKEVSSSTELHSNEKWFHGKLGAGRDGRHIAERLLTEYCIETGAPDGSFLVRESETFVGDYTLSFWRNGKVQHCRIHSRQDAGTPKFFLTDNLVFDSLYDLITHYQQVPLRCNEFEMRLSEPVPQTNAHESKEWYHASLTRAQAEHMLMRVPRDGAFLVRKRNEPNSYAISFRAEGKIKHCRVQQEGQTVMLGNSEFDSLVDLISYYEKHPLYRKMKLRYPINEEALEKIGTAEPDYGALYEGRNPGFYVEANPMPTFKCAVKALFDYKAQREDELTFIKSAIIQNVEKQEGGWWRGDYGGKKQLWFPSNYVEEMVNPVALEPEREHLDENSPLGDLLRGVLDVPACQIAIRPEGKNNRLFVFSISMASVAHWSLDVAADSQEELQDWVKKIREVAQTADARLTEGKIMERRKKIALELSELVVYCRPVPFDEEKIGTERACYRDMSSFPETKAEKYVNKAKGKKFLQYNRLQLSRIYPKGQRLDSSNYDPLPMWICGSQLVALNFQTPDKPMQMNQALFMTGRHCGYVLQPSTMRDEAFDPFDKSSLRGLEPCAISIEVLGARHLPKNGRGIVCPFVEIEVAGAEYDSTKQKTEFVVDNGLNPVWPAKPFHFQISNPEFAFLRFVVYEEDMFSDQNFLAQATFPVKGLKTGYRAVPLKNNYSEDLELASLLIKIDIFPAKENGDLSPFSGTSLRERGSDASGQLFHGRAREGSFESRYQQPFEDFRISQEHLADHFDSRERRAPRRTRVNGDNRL
MsrA inhibitor = bovine MsrA inhibition; purified bovine MsrA, absorbance read-out; inhibition, % at 15.5 µM; hit rate 0.75% among 360,000; in the data active = inhibition above about 4.5%;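 note: 0% = vehicle wells with enzyme and 100% = reference inhibitor wells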
PLCgamma1 ctr = inhibits human PLC-gamma1 in PLC-beta3 counter-screen; inhibition, % at 12.3 µM; hit rate 3.1% among 3,300; shares compounds with PLC-gamma1 inh; purified PLC-gamma1, fluorogenic substrate, fluorescence
PLCb3 confirm = human PLC-beta3 inhibition, confirmation | shares compounds with PLC-gamma1 inh | purified PLC-beta3, fluorogenic substrate fluorescence | inhibition, % at 12.3 µM | hit rate 1% among 3,300 | AID 743261; in the data active = inhibition above about 11%
Starred values were filed as active, the others as inactive; nt = no result shown. Cut-off read from the data, not from the text of the source, unless noted: active = inhibition above about 9.5%; inactive = the rest.

SMILES	bovine MsrA act	PLCb3 inh	PLC-gamma1 inh	MsrA inhibitor	PLCgamma1 ctr	PLCb3 confirm
O=C(CCCSc1nc2ccccc2c(=O)[nH]1)c1ccc(F)cc1	-4	-10	-3	0	nt	nt
CC(C)(C)OC(=O)N1CCN(C(=O)c2[nH]cnc2C(=O)Nc2cccc(Cl)c2)CC1	-3	1	9.7*	0	-5	-3
O=C(Nc1ccc(Cl)c([N+](=O)[O-])c1)c1ccncc1	-5	3	11*	0	-7	1
O=C(NCCN1CCC(n2c(=O)[nH]c3ccccc32)CC1)C(c1ccccc1)c1ccccc1	2	2	0	-1	nt	nt
C/C(=N\Nc1ccc([N+](=O)[O-])cc1[N+](=O)[O-])C(C)(C)C(C(=O)O)C(=O)O	-4	5	11*	2	-3	1
O=C(N/N=C/c1cc(Br)c(O)c(Br)c1O)c1ccc2c(c1)OCCO2	-5	-103	-75	4	nt	nt
CCOC(=O)N/N=C/c1ccc(Oc2ccccc2)cc1	-1	9	9.6*	1	6	10
Cc1ccc(CN2CCC[C@]3(N[C@H](c4ccccc4)[C@@H]4C(=O)N(C)C(=O)[C@@H]43)C2=O)cc1	-1	8	12*	1	-2	-1
Cc1nc([N+](=O)[O-])c(Br)n1CC(=O)c1cccc([N+](=O)[O-])c1	-4	6	9.9*	0	9	-3
O=C(N/N=C/C=C/c1ccccc1)c1cc(C2CC2)[nH]n1	-6	4	4	4	nt	nt
Cc1ccc(-n2c(SCC(=O)c3ccc4ccccc4c3)nnc2-c2cccnc2)cc1	nt	-4	-4	nt	nt	nt
O=C(Nc1ccc(C(F)(F)F)cc1[N+](=O)[O-])O[C@H]1[C@H](Cc2ccccc2)NS(=O)(=O)[C@H]2C[C@@H]3C=C[C@]12O3	0	10	12*	1	-2	-1
CCc1nc2ccc(C(=O)N3CCCC(C(N)=O)C3)cn2c1N(C)Cc1ccc(OC)cc1 (stereo unspecified)	-8	0	10*	1	-8	-4
Cc1ccc(S(=O)(=O)c2ccc(Cl)cc2)cc1S(=O)(=O)NC(C)C(=O)O (stereo unspecified)	-12	-2	10*	0	-6	-3
O=C(O)COc1ccccc1/C=N/Nc1ccc(S(=O)(=O)Nc2ccc(Cl)cc2)cc1[N+](=O)[O-]	-2	2	6	4	nt	nt
O=c1c2cc(C(F)(F)F)ccc2sn1-c1ccccc1	7	-1	1	-1	nt	nt
O=C(NCCCCc1ccccc1)c1ccccc1F	-3	-8	1	-1	nt	nt
CC(C)CN1C(=O)[C@@]2(CC(=O)N(C)C2c2ccccc2)c2cc(-n3cc(CCc4ccccc4)nn3)ccc21 (stereo partly specified)	nt	1	10*	nt	-2	0
COc1cc(NS(=O)(=O)c2ccc(NC(=S)NC(C)=O)cc2)nc(OC)n1	-1	14*	16*	1	-5	0
O=C(c1cccs1)N1C[C@@H](O)[C@H](n2cc(C3CC3)nn2)C[C@@H]1c1ccccc1	-3	5	2	-1	nt	nt
CC1(C)CN(c2ccc(N3CC(C)(C)C3=O)cc2)C1=O	-11	-4	4	0	nt	nt
CCCOc1ncnc2c1sc1nc3c(cc12)COC(C)(C)C3	0	-1	7	1	nt	nt
COc1ccc(S[C@]2(C(=O)N3CCN(C(C)=O)CC3)CC(=O)N(C(=O)CCc3ccccc3)[C@@H]2c2ccc(OC)cc2)cc1	nt	-1	11*	nt	1	-1
CN(c1ccccc1)S(=O)(=O)c1ccc(NC(=S)NC(=O)C2CC2)cc1	-6	6	10*	0	6	5
Cc1cnn(-c2cc(N/N=C/c3ccccc3F)ncn2)c1	-3	5	12*	1	-7	-3
SMILES	bovine MsrA act	PLCb3 inh	PLC-gamma1 inh	MsrA inhibitor	PLCgamma1 ctr	PLCb3 confirm
COc1ccccc1-c1nc(-c2ccncc2)no1	1	2	2	-1	nt	nt
Cc1ccc(/C=N/NC(=O)c2ccco2)cc1	-4	-9	-1	0	nt	nt
CN1CCn2cnc(C(=O)NCCCCCNC(=O)OC(C)(C)C)c2C1=O	-1	4	-1	2	nt	nt
COC(=O)C1=C(C)N(C)C(=NCc2ccccc2)NC1c1cccc(Cl)c1 (stereo unspecified)	nt	0	1	0	nt	nt
Cc1ccc(NC(=O)CSCC(=O)N(C)Cc2ccc(Cl)c(Cl)c2)cc1	-3	-12	-4	-1	nt	nt
CC(O)c1nc2ccccc2n1CC(=O)N1CCN(c2ccccc2)CC1 (stereo unspecified)	-16	4	11*	1	-6	-3
Cc1cc(C)nc(Nc2nc(C(N)CCc3ccccc3)cs2)n1 (stereo unspecified)	-1	11*	14*	1	-6	-14
Cc1nc2ccc(S(=O)(=O)NCC(=O)NCc3ccc4c(c3)OCO4)cc2s1	0	12*	5	1	-8	-4
C/C(=N\NC(=O)c1ccncc1)c1ccc(N2CCOCC2)cc1	-11	-8	-8	3	nt	nt
CCOC(=O)CSc1nnc(NC(=O)c2cccc([N+](=O)[O-])c2)s1	-2	13*	5	3	-3	0
CCOC(=O)CN(C(=O)Cn1nnc(-c2ccc(C)cc2)n1)C(CC)C(=O)NC1CCCC1 (stereo unspecified)	-1	6	13*	0	-1	-8
CCC(C)n1c(SCC(=O)NCc2ccco2)nnc1-c1cccc(S(=O)(=O)N2CCOCC2)c1 (stereo unspecified)	-9	3	12*	-1	-8	-6
COC(=O)C[C@@H]1CC[C@H]2[C@@H](COc3ccc(NC(=O)Nc4cccc(F)c4)cc3C(=O)N2C)O1	nt	0	1	nt	nt	nt
O=C(NC1CCCCCCC1)C1CCN(S(=O)(=O)N2CCCC2)CC1	-2	3	11*	0	-6	-6
CN(Cc1ccccc1)C(=O)OCc1cn(Cc2cccc(C(F)(F)F)c2)nn1	nt	-1	1	nt	nt	nt
CN=c1sc(C(=O)Nc2ccccc2)c(C)n1C	-4	-7	-2	2	nt	nt
O=C(NCc1ccccn1)c1ccc(Cl)c(S(=O)(=O)N2CCCCCC2)c1	-5	-9	9.9*	2	-10	-7
CCN(C(=O)Cn1cnc2c(nc3n2CCCCC3)c1=O)c1cccc(Cl)c1	-3	0	12*	0	-7	-5
CC(=O)N=c1sc(C(C)(C)C)c(C)n1C	2	1	9.8*	-1	-2	-4
Nc1ccn([C@@H]2O[C@H](C(=O)N[C@H](Cc3ccccc3)C(=O)N3CCC(F)(F)CC3)[C@@H](O)[C@H]2O)c(=O)n1	nt	4	2	-1	nt	nt
CCc1nnc(N/N=C/c2c(F)cccc2Cl)n1N	4	3	14*	0	-9	-4
O=C(NNS(=O)(=O)c1ccc(Cl)cc1)c1ccc(S(=O)(=O)N2CCCCC2)cc1	-2	11*	5	0	-4	-6
